Compound activity from PubChem BioAssay.
Pemphigus Ab inh = human desmoglein-3 autoantibody binding inhibition | P32926 | binding (percent of control), % at 10 µM | hit rate 0.48% among 310,000 | DSG3-coupled beads, scFv-anti-DSG3-GFP binding, flow cytometry; stronger effect = lower value;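 active means binding more than 3 SD below its plate's average and above zero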;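 further: hits lower antibody fragment binding to DSG3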
Target sequence (P32926 whole entry, looked up, the tested form may be a part): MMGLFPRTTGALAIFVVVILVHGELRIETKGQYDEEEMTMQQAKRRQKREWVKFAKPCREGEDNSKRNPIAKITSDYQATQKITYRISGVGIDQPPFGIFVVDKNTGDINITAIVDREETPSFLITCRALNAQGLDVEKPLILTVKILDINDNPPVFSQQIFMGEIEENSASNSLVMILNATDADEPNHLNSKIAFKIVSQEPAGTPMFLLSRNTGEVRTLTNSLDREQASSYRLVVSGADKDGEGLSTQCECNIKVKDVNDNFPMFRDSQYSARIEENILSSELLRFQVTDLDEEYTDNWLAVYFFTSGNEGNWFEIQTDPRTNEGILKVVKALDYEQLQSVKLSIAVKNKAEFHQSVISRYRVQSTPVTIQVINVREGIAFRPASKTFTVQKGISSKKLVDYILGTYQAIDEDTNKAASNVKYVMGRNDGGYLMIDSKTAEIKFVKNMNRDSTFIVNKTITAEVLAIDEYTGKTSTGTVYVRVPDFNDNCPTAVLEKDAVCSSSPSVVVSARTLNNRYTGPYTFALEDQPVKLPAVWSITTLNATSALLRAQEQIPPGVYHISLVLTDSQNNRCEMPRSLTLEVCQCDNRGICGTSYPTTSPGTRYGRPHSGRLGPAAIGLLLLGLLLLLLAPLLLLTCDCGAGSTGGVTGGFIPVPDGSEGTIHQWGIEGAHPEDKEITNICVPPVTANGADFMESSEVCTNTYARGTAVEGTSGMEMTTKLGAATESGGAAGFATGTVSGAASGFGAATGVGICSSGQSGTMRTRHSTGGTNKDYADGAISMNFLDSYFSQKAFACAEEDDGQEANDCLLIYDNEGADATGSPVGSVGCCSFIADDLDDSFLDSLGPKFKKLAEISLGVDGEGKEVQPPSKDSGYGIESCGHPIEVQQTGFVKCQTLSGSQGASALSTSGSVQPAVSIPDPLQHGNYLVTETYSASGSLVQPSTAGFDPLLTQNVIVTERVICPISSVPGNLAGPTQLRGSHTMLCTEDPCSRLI
NSD2 HMT inh = inhibitors of human histone methyltransferase NSD2. inhibition, % at 12.5 µM. hit rate 0.54% among 310,000. O96028. AID 743445. NSD2 peptide methylation, AlphaScreen, 120 min; in the data active means inhibition above about 50%
Vif inh = blocks HIV Vif function; inhibition, % at 7.49 µM; hit rate 0.35% among 340,000; HEK293T cells, Vif self-association by quenched fluorescence, imaging, 24 h; AID 602346; in the data active means inhibition above about 50%, passing the limit was not always enough
N-glyco inh = N-linked glycosylation inhibition. reporter increase, % at 12.5 µM. D54 ERlucT glycosylation luciferase reporter, 24 h; percent of 100 nM tunicamycin response. AID 588692. hit rate 0.23% among 360,000;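 active means mean luciferase reporter signal, scaled so untreated is 0 and the glycosylation-blocking control 100, at or above a set limit in every replicate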;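 further: luciferase carries N-glycosylation sites so blocking glycosylation raises the light; 0% = median of neutral control wells and 100% = median of 100 nM tunicamycin wells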
CaV13 FRET inh = Primary screen for inhibitors of IQ motif and Ca2+-dependent inactivation inhibitor domain binding in CACNA1D, Förster resonance energy transfer in living cells, … | hit rate 0.098% among 340,000 | HEK cells, CFP/YFP FRET ICDI-IQ, plate reader, 10 min; percent FRET-ratio fall versus neutral wells | inhibition, % at 12.3 µM;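 active means mean replicate inhibition of at least 30% and at least 1% of replicates passing that level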;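 further: 0% = median of the neutral control wells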
ATG4B inh = blocks human ATG4B protease cleavage of LC3 substrate | inhibition, % at 8.33 µM | hit rate 0.51% among 340,000 | AID 504462 | ATG4B cleavage of LC3-PLA2, NBD-HPC fluorescence, 1 h; in the data active means inhibition above about 40%
* = called active by the depositor. The list is not random: actives were taken first. Their share in the collection is about 1.9%.

What do the screens show for `CNc1ccc2nc3ccccc3[n+](C)c2c1`?
Pemphigus Ab inh: 94; NSD2 HMT inh: 81*; Vif inh: -5; N-glyco inh: -16; CaV13 FRET inh: -3; ATG4B inh: 1

What do the screens show for `CC[C@H](C)/C=C(C)/C=C/C1=CC2=C(Cl)C(=O)[C@@](C)(OC(C)=O)C(=O)C2=CO1`?
Pemphigus Ab inh: 91; Vif inh: -1; N-glyco inh: 1; ATG4B inh: 67*

Results for C/C(=N\NC(=O)c1ccccc1Cl)c1c(O)n(C2CCCCC2)c(=O)[nH]c1=O ?
NSD2 HMT inh: 1; Vif inh: 9; N-glyco inh: 2; CaV13 FRET inh: -3; ATG4B inh: -6

What do the screens show for `C#C[C@]1(O)CC[C@H]2[C@@H]3CCC4=Cc5nc6nc7ccccc7n6cc5C[C@]4(C)[C@H]3CC[C@@]21C`?
Pemphigus Ab inh: 63*; Vif inh: inconclusive; N-glyco inh: 2; CaV13 FRET inh: -7; ATG4B inh: 5

What do the screens show for `COc1cc(O)cc2c1C(=O)O[C@@H](C)CCCC(=O)CCCCC2`?
Pemphigus Ab inh: 116; NSD2 HMT inh: 17; Vif inh: 2; N-glyco inh: -1; CaV13 FRET inh: -4; ATG4B inh: -3

How did CN1C(=O)N(C)C(=O)C2(Cc3cc(NC(=O)c4ccccc4Cl)ccc3N3CCCC32)C1=O (configuration not stated) do in these assays?
Pemphigus Ab inh: 102; NSD2 HMT inh: 3; Vif inh: -3; N-glyco inh: 3; CaV13 FRET inh: -5; ATG4B inh: -6

What do the screens show for `c1cncc(C2CCCCN2Cc2ccc3c(c2)OCO3)c1` (configuration not stated)?
Pemphigus Ab inh: 94; NSD2 HMT inh: 13; Vif inh: -19; N-glyco inh: -1; CaV13 FRET inh: -5; ATG4B inh: -5

How did CCCCCCCCn1sccc1=O do in these assays?
Pemphigus Ab inh: 87*; Vif inh: -4; N-glyco inh: 6; ATG4B inh: 11

How did Cc1cc(C=C2C(=O)NC(=S)NC2=O)c(C)n1C1CCCC1 do in these assays?
Pemphigus Ab inh: 98; Vif inh: -3; N-glyco inh: 0; CaV13 FRET inh: -5; ATG4B inh: -6

Results for COc1ccc(N2C(=O)NC(=O)/C(=C/c3cccc(OC(=O)c4cccs4)c3)C2=O)cc1Cl ?
NSD2 HMT inh: 40; CaV13 FRET inh: -2; ATG4B inh: 5

Results for O=C(CCNC(=O)N1C[C@H]2C[C@@H](C1)c1cccc(=O)n1C2)Nc1ccc(F)cc1 ?
Pemphigus Ab inh: 80*; Vif inh: inconclusive; N-glyco inh: 2; ATG4B inh: -7

What do the screens show for `COc1ccc(/C=C2\C(=O)NC(=S)N(C)C2=O)cc1C`?
Pemphigus Ab inh: 108; Vif inh: 5; N-glyco inh: -2; CaV13 FRET inh: -7; ATG4B inh: 56*

Results for COc1ccc(N2C(=O)/C(=C/c3ccc(C)o3)C(=O)NC2=S)cc1 ?
Pemphigus Ab inh: 90; NSD2 HMT inh: 37; Vif inh: 9; N-glyco inh: 1; CaV13 FRET inh: -2; ATG4B inh: 4

What do the screens show for `Nc1c(C(=O)OCC2CCCO2)c2nc3ccccc3nc2n1Cc1cccs1` (configuration not stated)?
Pemphigus Ab inh: 97; NSD2 HMT inh: -11; Vif inh: -10; N-glyco inh: 20; ATG4B inh: -25

What do the screens show for `Cc1cccc(N2C(=O)NC(=O)/C(=C\C=C\c3ccco3)C2=O)c1`?
Pemphigus Ab inh: 102; Vif inh: 15; N-glyco inh: 42*; CaV13 FRET inh: -6; ATG4B inh: -6

Results for CCn1nc(-c2ccccc2)nc2c(=O)n(C)c(=O)nc1-2 ?
Pemphigus Ab inh: 97; Vif inh: 7; N-glyco inh: 0; ATG4B inh: 80*
